# According to PubChem BioAssay AID651582 (Sanford-Burnham Center for Chemical Genomics, 2012):
# The whole screen tested about 230,000 compounds, of which about 1,500 (0.65%) were called active.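 How the source made its calls: active means pattern-corrected inhibition of lipid staining of at least 50% with the nuclear-stain viability signal not falling by more than 50%; inactive means the rest, inconclusive results apart.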 The list comes from a sample in which actives are over-represented; it also holds similar structures and randomly drawn compounds.
# Assay: inhibitors of triacylglycerol accumulation, primary screen, cell-based, uHTS, fluorescence, H9c2 (AID 651582);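 on inhibition: 0% = DMSO wells and 100% = triacsin C control wells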
# Conditions: H9c2 cells, Nile Red lipid (TAG) fluorescence, at 12.5 µM, cells loaded with 200 µM oleic acid; DAPI nuclei signal change (viability), lower = more cytotoxic: measured here: DAPI nuclei count viability; inhibition: stronger effect = higher value
Structure (SMILES),"DAPI nuclei signal change (viability), lower = more cytotoxic [%]",inhibition
CN(C)S(=O)(=O)c1cccc(NC(=S)NCc2ccc3c(c2)OCO3)c1,8.91,-12.9% (inactive)
COc1ccc(NC(=O)C(=O)NCC(=O)Nc2cccc(C(F)(F)F)c2)cc1,-2.54,4.19% (inactive)
COc1ccc2nc(SCC(=O)Nc3c(C)cc(C)cc3C)[nH]c2c1,-8.51,24.4% (inactive)
Cc1ccc2nc(C)cc(N/N=C/c3ccc(F)cc3)c2c1,4.22,4.13% (inactive)
CC(=O)Nc1ccc2nc(NC(=O)CS(=O)(=O)c3ccc(F)cc3)sc2c1,-3.72,-0.551% (inactive)
O=C(COC(=O)c1ccccn1)NNC(=O)c1ccc(Br)cc1,1.16,11.9% (inactive)
CCOC(=O)N1CCN(C(=O)c2ccccc2N(Cc2ccccc2)S(=O)(=O)c2ccc(OC)cc2)CC1,-41,53.3% (active)
CC1C(=O)N(Cc2cn(CC3CCCCC3)nn2)CCS(=O)(=O)N1Cc1ccc(-c2cccc(N(C)C)c2)cc1 (stereo not given),-0.553,-17.1% (inactive)
COC(=O)Nc1nc2ccc(Sc3ccccc3)cc2[nH]1,-43.5,58.7% (active)
COc1cc(C(=O)OCC(=O)NC23CC4CC(CC(C4)C2)C3)cc(OC)c1OC,-0.331,-18.4% (inactive)
OC(c1ccc(Cl)cc1)c1ncc(-c2ccc(Cl)cc2)[nH]1 (stereo not given),11,-53.7% (inactive)
Cn1nccc1NC(=O)Nc1ccc(OC(F)(F)F)cc1,0.761,-19.5% (inactive)
O=C(C1Cc2ccccc2CN1C(=O)c1ccco1)N1CCN(c2ccccc2)CC1 (stereo not given),0.303,25.4% (inactive)
O=C(NCCN1CCOCC1)c1ccc2c(c1)ncn2C1CCCC1,1.89,-0.366% (inactive)
O=C(NCc1nnnn1-c1ccc(Cl)cc1)c1ccc2c(c1)OCO2,1.1,-6.02% (inactive)
COc1ccc(Nc2ccc3ccccc3c2)cc1,8.55,8.64% (inactive)
CCCCNc1c(-c2ccc(OC)c(Sc3ccc(OC)cc3)c2)nc2ccc(Cl)cn12,65.8,11.1% (inactive)
CCN(CC)CCC(c1ccc2c(c1)OCO2)c1c(OC)cc(OC)c2c(-c3ccccc3)cc(=O)oc12 (stereo not given),-32.4,57.5% (active)
CC(=O)Oc1ccc(Cn2c(C)c(C(=O)NCc3ccc(C#N)cc3)sc2=O)cc1,-0.306,-4.77% (inactive)
COc1ccc(S(=O)(=O)N2CCc3ccccc32)cc1C(=O)Nc1cc(S(C)(=O)=O)ccc1Cl,-36.5,61.6% (active)
COc1ccc(CCNC(=O)CCCCn2c(=O)[nH]c3ccccc3c2=O)cc1OC,-8.64,21.8% (inactive)
COc1ccc(S(=O)(=O)N2CCCCC2c2cc(C(=O)NCc3ccc(F)cc3)no2)cc1 (stereo not given),-7.14,11.8% (inactive)
COc1ccc(-c2ccc3c(c2)C2CC3CCN2CCC#N)cc1 (stereo not given),3.73,-6.07% (inactive)
COc1cccc(CNc2nc3cc(-c4csc5ccccc45)sc3c(=O)n2C)c1,4.67,6.4% (inactive)
CC(=O)NCc1ccc(-c2csc(NC(=O)CCCc3nc4ccccc4c(=O)[nH]3)n2)cc1,0.981,12% (inactive)

Structure (SMILES),"DAPI nuclei signal change (viability), lower = more cytotoxic [%]",inhibition
Cc1ccc(Cc2c(-c3ccccc3)nc3ccc(Cl)cn23)cc1,0.00442,-0.293% (inactive)
COc1ccc2sc(-c3ccc(S(C)(=O)=O)cc3)c(-c3ccc(C(N)=O)cc3)c2c1,-5.68,33.1% (inactive)
COc1ccc(C(=O)Nc2nc(-c3ccc(OC)cc3)c(-c3ccc([N+](=O)[O-])cc3)s2)cc1,-4.41,61.8% (active)
CC(=O)c1ccc(Oc2cc(C)nc(-n3nc(C)cc3C)n2)cc1,-32.4,61.3% (active)
CCCCc1ccc(S(=O)(=O)NC(=O)C2(C)CCN2C(=O)c2c(C)noc2C)cc1 (stereo not given),2.79,0.354% (inactive)
CS(=O)(=O)/C(C#N)=C/c1cccn1S(=O)(=O)c1ccc([N+](=O)[O-])cc1,8.58,-3.62% (inactive)
COc1cccc(NC(=O)C2(C)CCN2Cc2ccccc2Cl)c1 (stereo not given),10.6,-19.4% (inactive)
COc1ccc(Nc2cc(=O)oc3ccccc23)cc1,-14.8,52.3% (active)
COC(=O)C1C(=O)c2c([nH]c(C(=O)OCCSC)c2C)CC1C (stereo not given),-3.66,1.54% (inactive)
C=CCOC(=O)N1CCC2CC1c1cc(-c3ccc(OC)cc3)ccc12 (stereo not given),8.41,-34.5% (inactive)
Nc1ccccc1SC(C[N+](=O)[O-])c1ccccc1 (stereo not given),-46.5,63.9% (active)
COc1ccc(NC(=O)C2Cc3c(-c4ccc5c(c4)OCO5)ccnc3O2)cn1 (stereo not given),-129,146% (inactive)
Cc1ccc(N(Cc2ccccc2O)C(=O)c2ccccc2F)cc1,2.35,-3.73% (inactive)
O=C(CCl)NNc1nc(-c2ccccc2)c2cc(Cl)ccc2n1,-5.54,4.04% (inactive)
O=C1c2ccccc2C(=O)c2c1cccc2N1CCN(Cc2ccccc2)CC1,4.09,114% (active)
COC(=O)c1ccc(SCc2ccccc2)nc1,0.616,-5.84% (inactive)
O=[N+]([O-])c1cccc(C=NN=Cc2ccccc2O)c1,-6.09,3.14% (inactive)
COc1cc(C(=O)NCC(c2ccco2)N2CCCC2)ccc1OCc1ccccc1 (stereo not given),9.22,5.54% (inactive)
COC(=O)c1ccc(CN2CCCC(C(=O)Nc3cccc(-n4cnnn4)c3)C2)cc1 (stereo not given),3.39,-0.9% (inactive)
COc1ccc(-c2c(C#N)cnc(C)c2C)c(O)c1OC,-5.41,12.5% (inactive)
COc1ccc2[nH]c3c(c2c1)CCN1C(=O)C(CC(=O)NCCCN(C)C)C[C@H](C(=O)N2CCOCC2)[C@@]31CCC1CCCC1 (stereo not given in full),-19.4,31.2% (inactive)
O=C(NCCO)c1cccc(-c2cccc3nccn23)c1,4.67,-6.44% (inactive)
Cc1ccccc1-c1cc(C(=O)NCc2cccs2)n(CC2CC(c3cccnc3)=NO2)n1 (stereo not given),-34.7,-1.76% (inactive)
CN(C)CC(O)COc1ccc(C(C)(C)c2ccc(OCC(O)CN(C)C)cc2)cc1 (stereo not given),20,50.5% (active)
Cc1cc(N/N=C\c2ccc(Br)cc2)nc(-n2nc(C)cc2C)n1,-21.7,59% (active)

Structure (SMILES),"DAPI nuclei signal change (viability), lower = more cytotoxic [%]",inhibition
O=C(CCl)N(Cc1cccc([N+](=O)[O-])c1)c1cccc(Cl)c1,0.0094,53.5% (active)
COc1ccc(Cl)cc1NC(=O)CN(C)C(=O)c1cc(-c2cccs2)nn1-c1ccccc1,3.57,2.51% (inactive)
Cc1cc(C)n(-c2cc(Oc3ccccc3)ncn2)n1,6.79,-18.3% (inactive)
CCOC(=O)Cc1ncccc1C(=O)Nc1ccc(OC(F)(F)F)cc1,-10.3,-0.736% (inactive)
CCN1CCN(C(=O)c2ccccc2N(C)S(=O)(=O)c2ccc(C)cc2)CC1,-0.758,7.33% (inactive)
O=C(COC(=O)c1cccc(Cl)c1Cl)NC1CCCCCC1,6.13,-15.2% (inactive)
CC(C)(C)OC(=O)C[C@@H]1C/C=C\C[C@@H](CC(=O)NCCO)C(=O)N[C@H](Cc2c[nH]c3ccccc23)COC1=O,3.2,-15.4% (inactive)
CCCCCC(=O)Nc1ccc2oc(-c3ccncc3)nc2c1,-5.68,4.08% (inactive)
O=C(Cc1cccc2ccccc12)Nc1ccc2oc(-c3ccccc3)nc2c1,-5.68,55.2% (active)
Cc1ccccc1NC(=O)CSc1nc2ccc(Nc3nc(N4CCOCC4)nc(N4CCOCC4)n3)cc2s1,-7.17,62.6% (active)
CCN(CC)c1ncnc2c1ncn2[C@H]1CN(Cc2cccs2)C[C@@H](CO)O1,-0.273,-11.2% (inactive)
O=C(NN=Cc1ccccc1)c1ccccc1,1.87,-3.23% (inactive)
CCOC(=O)C1(C)CCCN(C(=O)c2ccc(N(C)C)cc2)C1 (stereo not given),5.71,-6.89% (inactive)
C=CCC[C@H](Cc1ccc(F)cc1)C(=O)OC[C@@H](Cc1c[nH]c2ccccc12)NC(=O)[C@H](CC=C)CC(=O)N[C@H](CO)Cc1ccccc1,1.3,20.3% (inactive)
C=CCC[C@H](Cc1ccc(F)cc1)C(=O)OC[C@H](C)NC(=O)[C@H](CC=C)CC(=O)N(CCO)Cc1ccccc1,-5.64,27.4% (inactive)
CCOC(=O)/C=c1\s/c(=C\c2ccccc2OC)c(=O)n1CC(=O)N1CCOCC1,-2.84,8.35% (inactive)
CC1(C(=O)NCc2ccc(F)c(F)c2)Cc2c(-c3ccc4c(c3)OCO4)ccnc2O1 (stereo not given),-30.3,36.2% (inactive)
COc1cccc2sc(N(CCCN(C)C)C(=O)C(c3ccccc3)c3ccccc3)nc12,-45.3,117% (active)
CCN(CC)C(=O)CN(c1cccc([N+](=O)[O-])c1)S(=O)(=O)c1ccccc1,-11.2,5.09% (inactive)
COc1ccc2sc(-c3ccc(N(C)C)cc3)c(-c3ccc4cc[nH]c4c3)c2c1,224,24.3% (inactive)
CCc1nc2c(OCc3ccc(F)c(F)c3)cccn2c1N(C)C(=O)c1ccco1,-19.3,7.19% (inactive)
COc1ccccc1NC1=NC(c2ccc(Cl)cc2)N=C(N)N1 (stereo not given),-23.4,58.3% (active)
O=C(O)c1ccccc1-c1cccc2nncn12,3.23,-1.16% (inactive)
O=C(Nc1ccc(C(=O)N2CCCCC2)cc1)c1cccc([N+](=O)[O-])c1,5.03,3.82% (inactive)
CCCOc1ccccc1C1CC(=O)Nc2cc3c(cc21)OCO3 (stereo not given),-7.65,28.7% (inactive)
